Reference: PubChem BioAssay AID504467 (National Center for Advancing Translational Sciences (NCATS), 2011)
Screen size: about 330,000 compounds; about 7,700 (2.3%) were called active. Roughly 26% stayed inconclusive and do not appear here. The call rests on the fitted dose curve; in most records, active means well fitted inhibition curve with a large enough effect; inconclusive means small, poorly fitted or top-dose-only effect, or effect the other way; inactive means flat fitted curve, though single readings scatter. Many of the other results were omitted from the sample, so actives are more common in it than they were.

Test: qHTS screen for small molecules that inhibit ELG1-dependent DNA repair in human embryonic kidney (HEK293T) cells expressing luciferase-tagged ELG1; further: nearly all actives have a fitted effect of over 55% in size
Settings: HEK293T ELG1-luciferase reporter, luminescence, 16 h, DNA damage induced by 5-fluorouridine; series mostly up to 46.1 µM; activity change, negative = inhibition: at the top concentration
Outline: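 Luminescence from the luciferase reporter, measured 30 min after ONE-Glo reagent at room temperature, was the read-out. Beforehand, 2,000 cells per well were exposed for 16 hr at 37 °C to 5-fluorouridine together with compound or vehicle.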
On the % scale 0 is the no-effect control and ±100 the full control effect; potency means the concentration at half of the fitted maximal effect.

SMILES | activity change, negative = inhibition | Potency
CC(C)(CNC(=O)Cc1ccc(Cl)cc1Cl)N1CCOCC1 | 3.16% (inactive) | 
COc1ccccc1N1CCN(S(=O)(=O)c2ccc3c(c2)NC(=O)CS3)CC1 | -2.54% (inactive) | 
COc1ccc(-c2cc(C(=O)N(C)Cc3ccccc3)c3ccccc3n2)cc1 |  | 23.1 µM (active)
Cc1onc(-c2ccccc2)c1C(=O)N=C(N)c1ccc(Cl)cc1 | 10.9% (inactive) | 
COc1ccc(CN2C(CC(=O)Nc3cccnc3)c3ccc(C(F)(F)F)cc3S2(=O)=O)cc1 (stereo unspecified) | -8.14% (inactive) | 
O=C(CCc1nc2sc3c(c2c(=O)[nH]1)CCCC3)NCC(=O)Nc1ccccc1Br | 0.543% (inactive) | 
CN1CCN(CCC(=O)N/N=C/C=C2\N(C)c3ccccc3C2(C)C)CC1 | 10.6% (inactive) | 
Cc1noc(C)c1C(=O)N1CCOCC1 | 9.19% (inactive) | 
CC(C)(C)OC(=O)C[C@@H]1C/C=C\C[C@@H](CC(=O)N[C@@H](CO)Cc2ccccc2)C(=O)N2CCC[C@H]2COC1=O | -0.459% (inactive) | 
COc1cc(C(=S)NCc2ccccc2)cc(Br)c1O | -1.45% (inactive) | 
O=C(CN(CC1CCCO1)C(=O)CNS(=O)(=O)c1ccc(Cl)cc1)NCc1ccccc1 (stereo unspecified) | -10.4% (inactive) | 
Brc1ccc(CN2CC[C@H]3C=CCc4cccc(c43)C2)cc1 | -13.4% (inactive) | 
CCCC(=O)Nc1nnc(-c2ccccc2)o1 | 16.7% (inactive) | 
C=C(C)C(=O)Nc1cccc(C(C)=O)c1 | 3.33% (inactive) | 
COc1ccc(NC(=O)C2CCCN(S(=O)(=O)c3cccc4cccnc34)C2)cc1OC (stereo unspecified) |  | 20.6 µM (active)
COc1cccc(/C=N/Nc2cc(C)nc(-c3ccccc3O)n2)c1O |  | 5.8 µM (active)
NS(=O)(=O)c1ccc(CCNC(=O)CNC(=O)Cc2ccccc2)cc1 | 1.47% (inactive) | 
Cc1noc(COc2ccccc2OCC(O)CNC(C)(C)C)n1 (stereo unspecified) | 7.78% (inactive) | 
COc1ccc(NC(=S)NC2CCS(=O)(=O)C2)cc1 (stereo unspecified) | -1.15% (inactive) | 
CCOc1ccc(CN2CCCN(C)CC2)cc1 | 9.71% (inactive) | 
CC1(C)C[C@H]2C3=CCC4[C@@]5(C)CC[C@H](O)[C@](C)(CO)C5CC[C@@]4(C)[C@]3(C)C[C@@H](O)[C@@]2(CO)[C@@H](O)[C@@H]1O (stereo partly specified) | -2.62% (inactive) | 

SMILES | activity change, negative = inhibition | Potency
O=C(CCN1C(=O)c2ccccc2C1=O)Nc1ccncc1 | 0% (inactive) | 
COc1cc(CNCc2ccc3c(c2)OCO3)c([N+](=O)[O-])cc1OC | -3.68% (inactive) | 
CCn1c(SCc2ccccc2)nc2c(c1=O)SCC2 | 1.33% (inactive) | 
Cc1ccc(S(=O)(=O)NCCC(=O)OCC(=O)N(C)c2ccccc2)cc1 | -14.6% (inactive) | 
COCCOC(=O)c1[nH]c2c(c1C)C(=O)CC(c1ccc(OC)cc1)C2 (stereo unspecified) | -3.68% (inactive) | 
O=C1OC[C@@H]2CCCN2C(=O)[C@H](CC(=O)N(CCO)Cc2ccccc2)C/C=C\CC[C@@H]1Cc1ccc(F)cc1 | 7.5% (inactive) | 
Cc1ccc(C)c(Cn2nnc3c(=O)[nH]c(C(=O)Nc4ccc(F)cc4)nc32)c1 | -19.3% (inactive) | 
Cc1c(Cl)c([N+](=O)[O-])nn1CCCC(=O)Nc1cc(Cl)ccc1Cl | 1.54% (inactive) | 
C[C@H](NS(=O)(=O)c1ccc(Cl)cc1)C(=O)OCC(=O)N1CCOCC1 | -8.58% (inactive) | 
Cc1sc2ncnc(SCC(=O)Nc3ccc(CN4CCCC4)cc3)c2c1C | -2.86% (inactive) | 
COC(=O)c1ccc(NC(=O)C23CC4CC(C2)CC(n2cnc(Cl)n2)(C4)C3)cc1 |  | 5.8 µM (active)
O=C(CN1C(=O)c2ccccc2S1(=O)=O)N1CCc2ccccc21 |  | 20.6 µM (active)
CCc1cc2c(N3CCN(c4nnc(CC)s4)CC3)ncnc2s1 |  | 18.4 µM (active)
CN(CC(=O)Nc1ccc(F)c(F)c1F)C(=O)Cn1cnc2c1c(=O)n(C)c(=O)n2C | 13% (inactive) | 
C=CC[C@H](CC(=O)NCCO)C(=O)N[C@@H](COC(=O)[C@@H](CC=C)Cc1ccc(F)cc1)Cc1c[nH]c2ccccc12 | -27.5% (inactive) | 
COc1ccc(C(=O)CSc2nnc(-c3ccco3)o2)cc1 | 4.26% (inactive) | 
COc1cccc(-n2c(SCC(=O)NC3CCS(=O)(=O)C3)nc3ccccc3c2=O)c1 (stereo unspecified) | 6.94% (inactive) | 
O=C(NCCCN1CCCCC1)C1CCCN(c2ncnc3c2nc2n3CCCCC2)C1 (stereo unspecified) | -0.877% (inactive) | 
COc1cc(C2CC(=O)c3cnc(NC(C)=O)nc3C2)cc(OC)c1OC (stereo unspecified) | 12.5% (inactive) | 
COc1ccc(NC(=O)C(CC(C)C)NC(=O)C2CCC(C)CC2)cc1 (stereo unspecified) | 16.9% (inactive) | 
O=C(Nc1ccncc1)c1c(F)cccc1F |  | 6.51 µM (active)

SMILES | activity change, negative = inhibition | Potency
Cc1ccc(C)c(N2CCN(C(=O)CCCCCn3c(=S)[nH]c4ccc(N5CCOCC5)cc4c3=O)CC2)c1 |  | 5.8 µM (active)
CCC1(c2ccccc2)NC(=O)N(CC(=O)Nc2ccccc2C(=O)NC2CCCC2)C1=O (stereo unspecified) | 4.06% (inactive) | 
O=C(Nc1ccc(S(=O)(=O)N2CCCCC2)cc1)c1cnccn1 | -7.35% (inactive) | 
C=CCCC(=O)Nc1nc(C)c(-c2csc(Nc3ccc(Cl)cc3)n2)s1 |  | 18.4 µM (active)
COc1ccc(CCN(C)C(=O)C23CC4CC(CC(Cl)(C4)C2)C3)cc1OC | -13.6% (inactive) | 
CC(C)Oc1ccc(S(=O)(=O)N2CCOCC2)cc1NC(=O)C1CSC2(C)CCC(=O)N12 (stereo unspecified) | -16.4% (inactive) | 
O=C(Cn1cnc2ccccc2c1=O)NCC1COc2ccccc2O1 (stereo unspecified) | -0.196% (inactive) | 
Cc1cccc(Cn2c(N3CCN(c4ccccc4)CC3)nc3c2c(=O)n(C)c(=O)n3C)c1 | -5.25% (inactive) | 
O=C(CCCC(=O)N1CCN(c2cccc(Cl)c2)CC1)c1ccccc1 | 5.86% (inactive) | 
CCn1cc(C(=O)NCC2CCCO2)c(=O)c2cc(S(=O)(=O)N3CCCCC3)ccc21 (stereo unspecified) | -15.3% (inactive) | 
O=C(Nc1cccc(Cl)c1N1CCOCC1)c1cccnc1 | -3.8% (inactive) | 
Nc1cc(N)nc(SCC(=O)Nc2cccc(S(=O)(=O)N3CCCCC3)c2)n1 | -0.272% (inactive) | 
O=C(Nc1ccc(-c2csc(Nc3cccc(C(F)(F)F)c3)n2)cc1)c1cccc(C(F)(F)F)c1 |  | 10.3 µM (active)
COc1ccc(C(CNC(=O)COc2ccc([N+](=O)[O-])cc2)N2CCCCC2)cc1 (stereo unspecified) | 18.2% (inactive) | 
FC(F)(F)c1nc(-c2ccccc2)ncc1-c1nnnn1-c1ccccc1 |  | 20.6 µM (active)
CC(C)n1cnc2c(NCc3ccccc3)cc(OCC3CCN(C)CC3)cc21 | -16.7% (inactive) | 
C=CCC[C@@H](Cc1ccc(F)cc1)C(=O)OC[C@H](Cc1c[nH]c2ccccc12)NC(=O)[C@@H](CC=C)CC(=O)N(CCO)Cc1ccccc1 |  | 20.6 µM (active)
CCN(C(=O)COC(=O)c1c(NC(C)=O)sc(C)c1C)C1CCS(=O)(=O)C1 (stereo unspecified) | -2.68% (inactive) | 
COc1ccc(-c2cc(C(F)(F)F)nc(S(C)(=O)=O)n2)cc1OC |  | 20.6 µM (active)
